# Measurements taken from PubChem BioAssay (Tox21).
# Results filed as inconclusive are left out. A call without a number means that no potency is given here. A number with no mark means an inactive call. Activity calls are given as the source filed them. Unless noted, calls come from the whole dose curve.
# What was measured:
# [1] = molecular target: Nuclear receptor subfamily 1 group I member 3 (Homo sapiens) (UniProt Q14994); experiment: qHTS assay to identify small molecule agonists of the constitutive androstane receptor (CAR) signaling pathway (AID 1224839; active = well fitted curve in the direction sought with a large enough effect in the repeat runs; an effect the other way counts as inactive or inconclusive;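 note: HepG2 cells stably carrying human CAR and a CYP2B6 luciferase reporter; series mostly up to about 92 µM; nearly all actives have a fitted effect of over 15% in size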)
# Outline: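 HepG2 cells stably expressing hCAR and a CYP2B6-2.2kb luciferase reporter were treated with compounds at 15 concentrations plus 0.75 uM PK11195 (final) for 24 h at 37 C; luminescence was read after ONE-Glo addition.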
# [2] = qHTS assay to identify small molecule antagonists of the estrogen related receptor signaling pathway with the pleiotropic PPARgamma coactivator (PGC) from Tox21 10K library - cell viability counter screen (AID 1224840; active = well fitted cell-killing curve with a large enough effect in the repeat runs, not every such curve was filed as active; note: nearly all actives have a fitted effect of over 40% in size)
# Outline: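 Cell viability is measured by CellTiter-Fluor fluorescence in PGC/ERR cells that receive compounds after a 6-hour attachment period and are then incubated 17.5 hours at 37 C.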
# [3] = qHTS assay to identify small molecule antagonists of the estrogen related receptor signaling pathway with the pleiotropic PPARgamma coactivator (PGC) from Tox21 10K library (AID 1224841; call rule not given here; note: series mostly up to about 92 µM; actives are mostly falling curves and most rising ones were filed inactive; nearly all actives have a fitted effect of over 50% in size)
# Outline: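 Cells stably carrying the PGC/ERR reporter, seeded at 2,000 per well, received pin-transferred compounds 6 h post-plating. Exposure lasted 18 h at 37 C. Signal: One-Glo luminescence.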
# [4] = qHTS assay to identify small molecule agonists of the estrogen related receptor signaling pathway with the pleiotropic PPARgamma coactivator (PGC) from Tox21 10K library (AID 1224842; active = well fitted curve in the direction sought with a large enough effect in the repeat runs; an effect the other way counts as inactive or inconclusive; note: nearly all actives have a fitted effect of over 15% in size)
# Outline: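 PGC/ERR reporter cell line, 2,000 cells per well, incubated 6 h at 37 C before 23 nL compound in DMSO was added. After 18 h at 37 C, One-Glo luminescence read following 30 min at room temperature.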
# [5] = molecular target: Thyrotropin receptor (Homo sapiens) (UniProt P16473); experiment: qHTS assay to identify small molecule agonists of the thyroid stimulating hormone receptor (TSHR) signaling pathway (AID 1224843); note: nearly all actives have a fitted effect of over 45% in size
# Outline: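 HEK293/TSHR, 800 cells/well; cpd 30 min RT; add cAMP-d2 + anti-cAMP-cryptate, 1 h RT; fluorescence read on plate reader. 15-pt titration, n=3.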
# [6] = qHTS assay to identify small molecule agonists of the hypoxia (HIF-1) signaling pathway - cell viability counter screen (AID 1224844); note: nearly all actives have a fitted effect of over 50% in size
# Outline: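 Viability counter screen: HRE-bla ME-180 cells plated 5 hrs before compound addition, treated 17 hrs at 37C and 5% CO2, then CellTiter-Glo added after the FRET reporter read; luminescence after 30 min.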
# [7] = qHTS assay to identify small molecule agonists of H2AX (AID 1224845; active = well fitted activation curve with a large enough effect in the signal ratio in the repeat runs, not every such curve was filed as active; the % refers to the signal ratio)
# Outline: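 Wild-type CHO-K1 cells, plated overnight, exposed 3hr at 37C to 15 concentrations (0.76% DMSO final). Lysed, then HTRF anti-pH2AX (S139) cryptate and anti-H2AX-d2 antibodies, 24 hr room temperature; 665/620 nm emission read.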
# [8] = qHTS assay to identify small molecule agonists of the hypoxia (HIF-1) signaling pathway (AID 1224846; active = well fitted activation curve with a large enough effect in the signal ratio in the repeat runs, not every such curve was filed as active; the % refers to the signal ratio)
# Outline: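 Agonist mode reporter screen. ME-180 cells stably expressing bla under HRE control received test compounds in DMSO for 17 hrs (37C, 5% CO2), and beta-lactamase activity was then detected with the CCF4-AM FRET substrate.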
# [9] = qHTS assay to identify small molecule agonists of H2AX - cell viability counter screen (AID 1224847); note: nearly all actives have a fitted effect of over 30% in size; note: potency is the fitted concentration of half-maximal effect; for activity change, negative = cytotoxicity: top concentration of the series differs between compounds
# Outline: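 Wild-type CHO-K1 cells (10% FBS medium) were plated overnight at 37C, exposed to compounds at 15 concentrations for 3 hr at 37C (0.76% DMSO final), and viability was read as CellTiter-Glo luminescence after 30 min at room temperature.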
# [10] = qHTS assay to identify small molecule antagonists of the estrogen related receptor (ERR) signaling pathway from Tox21 library (AID 1224848; active = well fitted curve in the direction sought with a large enough effect in the repeat runs; an effect the other way counts as inactive or inconclusive; note: nearly all actives have a fitted effect of over 50% in size)
# Outline: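 Compounds dissolved in DMSO are pin-transferred onto ERR reporter cells (2,000 per well) that have settled for 6 h at 37 C. Plates then incubate 18 h at 37 C before ONE-Glo luciferase reagent and a luminescence read 30 min later.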
# Sequence of Nuclear receptor subfamily 1 group I member 3 (Homo sapiens) (Q14994 whole entry, looked up): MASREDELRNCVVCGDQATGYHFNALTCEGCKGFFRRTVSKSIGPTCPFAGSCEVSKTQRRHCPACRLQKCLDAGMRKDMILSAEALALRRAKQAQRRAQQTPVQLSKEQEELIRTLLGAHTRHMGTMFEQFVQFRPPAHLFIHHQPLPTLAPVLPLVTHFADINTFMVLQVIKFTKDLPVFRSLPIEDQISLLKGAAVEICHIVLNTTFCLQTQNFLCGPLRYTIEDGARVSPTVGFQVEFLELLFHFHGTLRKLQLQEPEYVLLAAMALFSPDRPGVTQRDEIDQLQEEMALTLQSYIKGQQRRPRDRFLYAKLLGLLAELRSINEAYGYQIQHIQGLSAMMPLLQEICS
# Sequence of Thyrotropin receptor (Homo sapiens) (P16473 whole entry, looked up): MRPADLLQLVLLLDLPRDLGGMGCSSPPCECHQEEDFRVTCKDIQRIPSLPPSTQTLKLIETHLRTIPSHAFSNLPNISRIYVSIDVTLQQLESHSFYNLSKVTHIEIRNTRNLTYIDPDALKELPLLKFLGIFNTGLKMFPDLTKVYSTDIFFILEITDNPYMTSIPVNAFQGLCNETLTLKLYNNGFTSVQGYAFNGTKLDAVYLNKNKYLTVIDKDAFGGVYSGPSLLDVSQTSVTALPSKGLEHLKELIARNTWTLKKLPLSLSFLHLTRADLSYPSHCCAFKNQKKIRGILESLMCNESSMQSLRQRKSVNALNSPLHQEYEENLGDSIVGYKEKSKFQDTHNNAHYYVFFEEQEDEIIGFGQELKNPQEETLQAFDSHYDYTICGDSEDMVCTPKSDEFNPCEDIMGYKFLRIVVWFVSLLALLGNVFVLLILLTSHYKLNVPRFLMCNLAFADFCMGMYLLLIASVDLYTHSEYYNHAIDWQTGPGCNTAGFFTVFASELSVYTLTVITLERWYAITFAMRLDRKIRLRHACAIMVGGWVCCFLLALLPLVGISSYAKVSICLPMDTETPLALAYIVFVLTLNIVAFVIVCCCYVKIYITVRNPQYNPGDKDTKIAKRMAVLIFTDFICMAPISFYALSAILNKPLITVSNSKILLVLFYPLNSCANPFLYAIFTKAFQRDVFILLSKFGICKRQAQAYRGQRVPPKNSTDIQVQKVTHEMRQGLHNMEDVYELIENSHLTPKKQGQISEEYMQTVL
compound,measurement,setting,value
C=CCOC(=O)c1ccc(C(=O)OCC=C)c(C(=O)OCC=C)c1,Potency,[1],inactive
same,outcome,[2],inactive
same,Potency,[3],inactive
same,outcome,[4],inactive
same,outcome,[5],inactive
same,outcome,[6],inactive
same,outcome,[7],inactive
same,outcome,[8],inactive
same,Potency,[9],inactive
same,Potency,[10],inactive
FC(F)(F)/C(=N\OCC1OCCO1)c1ccc(Cl)cc1,Potency,[1],inactive
same,outcome,[2],inactive
same,outcome,[6],inactive
same,outcome,[7],inactive
same,outcome,[8],inactive
same,Potency,[9],inactive
CCCCOC(=O)[C@@H](C)Oc1ccc(Oc2ccc(C(F)(F)F)cn2)cc1,Potency,[1],inactive
same,outcome,[2],inactive
same,outcome,[6],inactive
same,outcome,[7],inactive
same,outcome,[8],inactive
C[C@@H]1C[C@H]2[C@@H]3C[C@H](F)C4=CC(=O)C=C[C@]4(C)[C@@]3(F)[C@@H](O)C[C@]2(C)[C@@]1(O)C(=O)CO,Potency,[1],inactive
same,outcome,[2],inactive
same,Potency,[3],inactive
same,outcome,[4],inactive
same,outcome,[5],inactive
same,outcome,[7],inactive
same,outcome,[8],inactive
same,Potency,[9],inactive
same,Potency,[10],inactive
CCOC(=O)CCCCCCCCC(=O)OCC,Potency,[1],inactive
same,outcome,[2],inactive
same,outcome,[6],inactive
same,outcome,[7],inactive
same,outcome,[8],inactive
same,Potency,[9],inactive
C=COCCOCCOC=C,Potency,[1],inactive
same,outcome,[2],inactive
same,outcome,[6],inactive
same,outcome,[7],inactive
same,outcome,[8],inactive
same,Potency,[9],inactive
CCCCCC1CCCC(=O)O1 (stereo unspecified),Potency,[1],inactive
same,outcome,[2],inactive
same,Potency,[3],inactive
same,outcome,[4],inactive
same,outcome,[5],inactive
same,outcome,[6],inactive
same,outcome,[7],inactive
same,outcome,[8],inactive
same,Potency,[9],inactive
same,Potency,[10],inactive
CCC(=O)OCCC(C)CCC=C(C)C (stereo unspecified),Potency,[1],inactive
same,outcome,[6],inactive
same,outcome,[7],inactive
same,outcome,[8],inactive
same,Potency,[9],inactive
CCN(CCO)c1cccc(C)c1,outcome,[2],inactive
same,Potency,[3],inactive
same,outcome,[4],inactive
same,outcome,[5],inactive
same,outcome,[6],inactive
same,outcome,[7],inactive
same,outcome,[8],inactive
same,Potency,[9],inactive
same,Potency,[10],inactive
CCCCCCCCCOCC1CO1 (stereo unspecified),Potency,[1],inactive
same,Potency,[3],inactive
same,outcome,[4],inactive
same,outcome,[5],inactive
same,outcome,[6],inactive
same,outcome,[7],inactive
same,outcome,[8],inactive
same,Potency,[9],inactive
same,Potency,[10],inactive
C[CH2][Ge]([Cl])([CH2]C)[CH2]C,outcome,[2],inactive
same,Potency,[3],inactive
same,outcome,[4],inactive
same,outcome,[5],inactive
same,outcome,[6],inactive
same,outcome,[7],inactive
same,outcome,[8],inactive
same,Potency,[9],inactive
same,Potency,[10],inactive
CC(C)C(=O)Nc1cccc(C(F)(F)F)c1,Potency,[1],inactive
same,Potency,[3],inactive
same,outcome,[4],inactive
same,outcome,[7],inactive
same,outcome,[8],inactive
same,Potency,[9],inactive
same,Potency,[10],inactive
CCCCCCCCCCCCCCCCCCN(C)C,outcome,[2],inactive
same,Potency,[3],inactive
same,outcome,[4],inactive
same,outcome,[5],inactive
same,outcome,[6],inactive
same,outcome,[7],inactive
same,outcome,[8],inactive
same,Potency,[9],inactive
same,Potency,[10],inactive
FC(F)(F)c1ccc(Cl)cc1Cl,outcome,[2],inactive
same,Potency,[3],inactive
same,outcome,[4],inactive
same,outcome,[5],inactive
same,outcome,[6],inactive
same,outcome,[7],inactive
same,outcome,[8],inactive
same,Potency,[9],inactive
same,Potency,[10],inactive
Cc1ncc([N+](=O)[O-])n1CC(O)CCl (stereo unspecified),outcome,[2],inactive
same,Potency,[3],inactive
same,outcome,[4],inactive
same,outcome,[5],inactive
same,outcome,[6],inactive
same,outcome,[7],inactive
same,outcome,[8],inactive
same,Potency,[9],inactive
same,Potency,[10],inactive
CC(=O)OC(C)c1ccccc1 (stereo unspecified),Potency,[1],inactive
same,outcome,[2],inactive
same,outcome,[6],inactive
same,outcome,[7],inactive
same,outcome,[8],inactive
same,Potency,[9],inactive
O=C(O)c1ccccc1C(=O)Nc1ccc(S(=O)(=O)Nc2nccs2)cc1,Potency,[1],inactive
same,outcome,[2],inactive
same,outcome,[7],inactive
same,Potency,[9],inactive
NC(=O)NC(=O)Cc1ccccc1,outcome,[2],inactive
same,Potency,[3],inactive
same,outcome,[4],inactive
same,outcome,[5],inactive
same,outcome,[6],inactive
same,outcome,[7],inactive
same,outcome,[8],inactive
same,Potency,[9],inactive
same,Potency,[10],inactive
C1=C\CC/C=C\CC/1,Potency,[1],inactive
same,outcome,[2],inactive
same,outcome,[6],inactive
same,outcome,[7],inactive
same,outcome,[8],inactive
same,Potency,[9],inactive
CC(CC(=O)O)CC(C)(C)C (stereo unspecified),Potency,[1],inactive
same,outcome,[2],inactive
same,outcome,[6],inactive
same,outcome,[7],inactive
same,outcome,[8],inactive
same,Potency,[9],inactive
COc1ccc(N=Nc2cc(C)c(N=Nc3ccc(S(=O)(=O)O)cc3)cc2OC)cc1,Potency,[1],inactive
same,outcome,[7],inactive
same,outcome,[8],inactive
same,Potency,[9],101 µM (active)
Oc1ccccc1Cc1ccccc1O,outcome,[2],inactive
same,Potency,[3],inactive
same,outcome,[4],inactive
same,outcome,[5],inactive
same,outcome,[6],inactive
same,outcome,[7],inactive
same,outcome,[8],inactive
same,Potency,[9],inactive
same,Potency,[10],inactive
CC1=NN(c2ccc(S(=O)(=O)O)cc2)C(=O)C1N=Nc1ccccc1 (stereo unspecified),Potency,[1],inactive
same,outcome,[6],inactive
same,outcome,[8],inactive
same,Potency,[9],inactive
Nc1c(NC/C=C\COc2cc(CN3CCCCC3)ccn2)c(=O)c1=O,activation,[1],4% [at 19 µM]
same,activation,[5],2.1% [at 19 µM]
same,activation (H2AX phosphorylation),[7],-1.81% [at 31.6 µM]
same,activation,[8],0.659% [at 15.8 µM]
same,"activity change, negative = cytotoxicity",[9],2.48% [at 31.6 µM]
O=C(/C=C/c1ccccc1)NCCO,Potency,[1],inactive
same,outcome,[5],inactive
same,outcome,[6],inactive
same,outcome,[7],inactive
same,outcome,[8],inactive
same,Potency,[9],inactive
Nc1cc(Cl)cc(S(=O)(=O)O)c1O,Potency,[1],inactive
same,outcome,[2],inactive
same,outcome,[8],inactive
same,Potency,[9],inactive
C/C=C(\C)C(=O)OCC/C=C\CC,Potency,[1],inactive
same,outcome,[5],inactive
same,outcome,[6],inactive
same,outcome,[7],inactive
same,outcome,[8],inactive
same,Potency,[9],inactive
COc1cc([N+](=O)[O-])ccc1N,Potency,[1],inactive
same,outcome,[5],inactive
same,outcome,[6],inactive
same,outcome,[7],inactive
same,outcome,[8],inactive
same,Potency,[9],inactive
CC(C)COC(=O)CC(C(=O)OCC(C)C)S(=O)(=O)O (stereo unspecified),Potency,[1],inactive
same,outcome,[2],inactive
same,outcome,[7],inactive
same,outcome,[8],inactive
COc1cc2c(Nc3ccc(Br)cc3F)ncnc2cc1OCC1CCN(C)CC1,Potency,[1],inactive
same,outcome,[2],inactive
same,outcome,[6],inactive
same,outcome,[7],inactive
same,outcome,[8],inactive
same,Potency,[9],inactive
O=c1[nH]c(=O)c2ccccc2o1,outcome,[2],inactive
same,Potency,[3],inactive
same,outcome,[4],inactive
same,outcome,[5],inactive
same,outcome,[6],inactive
same,outcome,[7],inactive
same,outcome,[8],inactive
same,Potency,[9],inactive
same,Potency,[10],inactive
CC(=O)/C=C/c1ccco1,outcome,[2],inactive
same,Potency,[3],inactive
same,outcome,[4],inactive
same,outcome,[5],inactive
same,outcome,[6],inactive
same,outcome,[7],inactive
same,outcome,[8],inactive
same,Potency,[9],inactive
same,Potency,[10],inactive
